Source: PubChem (National Center for Advancing Translational Sciences (NCATS))
LDHA inh: LDHA (human) enzyme inhibition; P00338; purified LDHA, NADH/diaphorase-resazurin fluorescence; stronger effect = lower value; activity change, % (values are at about 110 or 230 µM); hit rate 0.15% among 480,000; AID 1347041; in the data active = activity change below about -30%;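 note: plate controls were DMSO wells for no effect and wells without enzyme for full effect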
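Human LDH5 (2 nM) was incubated with 0.06 mM NADH and 0.2 mM pyruvate for 5 min at room temperature in Tris pH 7.4. Remaining NADH was coupled through diaphorase/resazurin, and resorufin fluorescence was read at 0 and 20 min.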
D1 antagonist: human D1 dopamine receptor antagonism | activity change, negative = inhibition, % at 10 µM | HEK293 TREx D1 cells, calcium flux, dopamine EC80; stronger effect = lower value | hit rate 3.2% among 360,000; in the data active = activity change below about -30%; note: % is set by controls: 0 for no effect and ±100 for the full control effect
Target sequence (P21728 whole entry, looked up): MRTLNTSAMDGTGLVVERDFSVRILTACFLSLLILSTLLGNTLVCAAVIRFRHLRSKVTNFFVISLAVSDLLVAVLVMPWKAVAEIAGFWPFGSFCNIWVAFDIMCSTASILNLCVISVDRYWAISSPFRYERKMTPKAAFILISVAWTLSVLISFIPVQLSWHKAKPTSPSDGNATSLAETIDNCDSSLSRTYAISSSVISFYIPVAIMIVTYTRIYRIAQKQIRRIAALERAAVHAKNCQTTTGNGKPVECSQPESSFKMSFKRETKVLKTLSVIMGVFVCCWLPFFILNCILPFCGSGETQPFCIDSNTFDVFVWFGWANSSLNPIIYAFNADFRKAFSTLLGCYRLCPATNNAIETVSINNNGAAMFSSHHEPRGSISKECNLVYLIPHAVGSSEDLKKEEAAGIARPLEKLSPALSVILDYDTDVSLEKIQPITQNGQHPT
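Using tetracycline-induced force-coupled D1 Hek293 cells and a calcium dye, signals were followed for 180 s after compound, then for 180 s after EC80 dopamine, to detect inhibitors.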
D1 agonist: agonists of human D1 dopamine receptor; HEK293 T-REx D1 cells, calcium flux, agonist mode; activation, % at 2 µM; hit rate 1% among 360,000; P21728; note: 0% is about no effect
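Tetracycline-induced HEK293 TREx D1 cells, force-coupled to calcium signalling, were dye-loaded with a no-wash calcium kit. Compound was pin-added after a 10 s baseline. Fluorescence was read kinetically at 1 cycle/s for 180 s, with calcium rises flagged as agonism.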
TRHR ag: agonists of human TRH receptor. activation, % at 2 µM. P34981. hit rate 0.18% among 360,000. TRHR cells, calcium flux fluo-8, FDSS agonist mode. AID 493084; note: 0% is about no effect
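TRHR-expressing cells loaded with fluo-8 calcium dye; 23 nL library compound pin-transferred, kinetic FDSS fluorescence (Ex 480/Em 530) recorded about 180 s for agonist-induced calcium release, before a 10 nM TRH EC20 addition for potentiator mode.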
TRHR enhancer: allosteric enhancers of human TRH receptor; P34981; TRHR cells, fluo-8 calcium fluorescence, EC20 TRH enhancement; enhancement, % at 2 µM; hit rate 0.66% among 360,000; AID 493056; in the data active = enhancement above about 30%; note: 0% is about no effect
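Enhancer read-out: after compound pinning and an initial kinetic agonist-mode read, an EC20 of TRH (10 nM final) was injected and fluo-8 calcium signal (Ex 480/Em 530) followed at 1 s/cycle for 100 cycles in TRHR-expressing cells.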
D1 potentiator: potentiators of human D1 dopamine receptor; HEK293 TREx D1 cells, calcium flux, dopamine EC20 potentiation; P21728; AID 504651; potentiation, % at 10 µM; hit rate 0.036% among 360,000; in the data active = potentiation above about 30%; note: 0% is about no effect
Starred values were filed as active, the others as inactive; nt = not tested or not shown. Rows were chosen to be rich in hits. Some 3.6% of all compounds tested hit in one or more screens of this group. Cut-off read from the data, not from the text of the source, unless noted: active = activation above about 30%; inactive = the rest.

SMILES	LDHA inh	D1 antagonist	D1 agonist	TRHR ag	TRHR enhancer	D1 potentiator
O=C(NCc1ccccc1Cl)c1ccc(NC(=O)N2CCCCc3ccccc32)cc1	-2	-2	3	-1	6	1
COC(=O)CN1CCCC1Cc1ccc(OC)cc1 (stereo unspecified)	-10	nt	nt	nt	nt	nt
CONC(=O)c1cccc(NC(=O)c2cccs2)c1	2	nt	nt	nt	nt	nt
COc1cccc(CC(=O)OC(C)C(=O)Nc2ccc(Cl)cn2)c1 (stereo unspecified)	-7	-35*	4	-1	-5	-2
Cc1ccc(OCC(=O)Nn2c(C)nc3ccccc3c2=O)c(C(C)C)c1	-10	-22	35*	-1	3	5
Cc1ccc(COC(=O)c2ccccc2Sc2ccccc2C#N)cc1	-6	nt	nt	nt	nt	nt
COc1ccc(OC)c(-n2c(C)ccc2-c2ccc(S(C)(=O)=O)cc2)c1	8	-69*	1	-1	17	-2
O=C(c1ccco1)N1CCN(C(=O)c2ccc(-c3cccc(C(F)(F)F)c3)o2)CC1	-4	3	1	1	5	-9
O=C(CN1CC(=O)Nc2ccccc21)Nc1ccc(F)c(F)c1	-1	-39*	1	-2	9	-15
Cc1onc(-c2ccccc2)c1C(=O)Nc1ncc([N+](=O)[O-])s1	-10	-32*	43*	1	-4	-8
Cc1ccc(NC(=O)CSc2nnc3c(n2)[nH]c2ccccc23)cc1	-6	-25	2	1	8	nt
Nc1nccnc1C(=O)NCCc1cccnc1	5	nt	nt	nt	nt	nt
O=C(Cn1c(=O)oc2cc(S(=O)(=O)N3CCCC3)ccc21)NCc1ccc(F)cc1	-2	14	11	3	-4	-5
CN(Cc1ccccc1)C(=O)c1ccc(OCc2ccccc2)cc1	1	nt	nt	nt	nt	nt
CCOCCn1c(=O)c2c(nc(-n3nc(C)cc3C)n2Cc2ccc(C)cc2)n(C)c1=O	-8	nt	nt	nt	nt	nt
O=C(/C=C/Nc1ccc(OC(F)(F)F)cc1)c1ccc(Br)cc1	-2	nt	nt	nt	nt	nt
COc1ccc(CNC(=O)Nc2ccc(F)c(Cl)c2)cn1	4	nt	nt	nt	nt	nt
Cc1cc(-c2nnc(CN3CCN(c4cnn(-c5ccccc5)c(=O)c4Cl)CC3)o2)c(C)o1	1	nt	nt	nt	nt	nt
CCN(CC)S(=O)(=O)c1cc(C)ccc1SC	-2	-38*	0	0	-8	5
O=C1CC(C(=O)N2CCc3ccccc32)CN1c1ccccc1 (stereo unspecified)	1	-31*	0	0	-4	-2
Cc1sc(NC(=O)c2ccccc2)c(C(c2ccccn2)N2CCN(CCO)CC2)c1C (stereo unspecified)	-4	-5	108*	0	26	-2
COc1ccc(OC)c(CN(CCN2CCOCC2)C(=O)Nc2cccc(Cl)c2)c1	2	-31*	2	1	-1	0
COc1ccc(C2NC(=O)C(C#N)=C(S)N2c2cccc(C)c2)cc1OC (stereo unspecified)	-5	-61*	1	-1	8	-4
CCN(Cc1nc2cc(Cl)ccc2c(=O)[nH]1)C(=O)c1cc(Cl)c(OCC(N)=O)c(OC)c1	16	nt	nt	nt	nt	nt
Cc1ccc2c(c1)C(Cc1nc3ccccc3c(=O)n1CCCO)C(=O)N2C(C)C (stereo unspecified)	17	nt	nt	nt	nt	nt
SMILES	LDHA inh	D1 antagonist	D1 agonist	TRHR ag	TRHR enhancer	D1 potentiator
COc1cc(S(=O)(=O)N2CCCCC2)ccc1NC(=O)c1ccccc1Cl	6	-18	2	-1	-1	-3
CN(Cc1cc(-c2ccccc2)on1)C(=O)c1cc(COc2c(F)cccc2F)on1	-8	1	12	0	34*	-2
CCOC(=O)c1c(CC(C)C)csc1/N=C/C1C(=O)CC(C)(C)CC1=O	6	-4	32*	12	13	-2
CCc1ccc(N/C(SCc2ccccc2C)=C(/C#N)C(=O)NCc2ccco2)cc1	-3	-30*	30*	3	-3	-4
O=C(Nc1ccccc1)c1cc(N2CCOCC2)nc2ccccc12	-2	-55*	1	0	1	0
CCn1cnc2c1c(=O)n(CC(=O)N(C)C1CCS(=O)(=O)C1)c(=O)n2Cc1ccccc1 (stereo unspecified)	6	nt	nt	nt	nt	nt
CCOC(=O)C(CC(C)C)NC(C)=O (stereo unspecified)	-1	nt	nt	nt	nt	nt
O=C(O)/C=C/c1ccc(-c2ccc(Br)cc2)s1	11	nt	nt	nt	nt	nt
O=C(Cc1cccs1)N(Cc1ccco1)C1CC1	3	nt	nt	nt	nt	nt
CC(c1cccs1)N(C)CC(O)COc1ccc(-c2ccccc2)cc1 (stereo unspecified)	-2	nt	nt	nt	nt	nt
Cc1ccc(/C=C2\Oc3c(ccc(O)c3CN3CCN(C)CC3)C2=O)cc1	-1	3	40*	10	-1	4
COc1cc(CNCCN2CCOCC2)ccc1OCc1c(Cl)cccc1Cl	nt	8	12	1	-1	-3
O=C1C(Cl)=C(Nc2ccccc2)C(=O)c2ccccc21	19	-58*	7	-1	-18	-7
O=C(O)c1ccc(NC(=S)NCc2ccccc2)cc1	-1	-18	3	2	-1	-1
Clc1ccccc1N=C1SCCS1	-2	7	36*	-1	-3	8
O=C(OCC(=O)c1ccccc1)/C(=C/c1cccs1)c1cccs1	0	nt	nt	nt	nt	nt
N#CC1=C(N)OC2=C(CCC/C2=C/c2ccoc2)C1c1ccoc1 (stereo unspecified)	nt	3	10	2	18	1
Cc1c(C)n(-c2cccc(Cl)c2)c2ncnc(Cl)c12	12	nt	nt	nt	nt	nt
O=[N+]([O-])c1cc2c(c(CSc3nnnn3-c3ccc(O)cc3)c1)OCOC2	-7	-33*	3	0	17	-5
COc1ccc(S(=O)(=O)N2CCOCC2)cc1NC(=O)C1CCCN1C(=O)c1cccs1 (stereo unspecified)	4	-62*	3	-1	-4	-6
O=C(N/N=C/c1ccc([N+](=O)[O-])o1)c1ccc(NS(=O)(=O)c2cccs2)cc1	3	-89*	1	-1	6	-3
COc1ccc(/C=C/c2ccncc2)cc1	-9	-34*	2	-1	1	-9
COc1ccccc1CN(CC(=O)NCc1ccc2c(c1)OCO2)C(=O)c1csnn1	-3	-2	-2	0	-8	4
CC(C)(C)c1ccc(/C=N/NC(=S)NCc2ccccc2)cc1	-3	-6	0	0	-2	-10
Cn1c(=O)n(Cc2ccc(Cl)cc2)c2ccccc21	-10	-33*	-3	0	-7	-5
COCCOc1ccc(C(F)(F)F)cc1NC(=O)COC(=O)c1cc[n+]([O-])cc1	0	-17	6	0	13	-4
CC(C)c1nn(C)c(Cl)c1CNCc1ccc2c(c1)OCCO2	4	nt	nt	nt	nt	nt
CC(C)Cn1c(=S)[nH]c2cc(C(=O)NCc3ccccc3F)ccc2c1=O	-18	-33*	14	0	-1	-6
